Assay results: the supplement of paper PMC6555819

Tests used:
Experiment in all cases: PBM binding z-score (relative to random genomic background probes); higher = stronger binding; sequences stand for … in GC…GCGATTGACAGCGTAGAATGAAGG
[1] = tested on: PPARg:RXRa DBDmut IVT, anti-RXR (DBD mutation: RXRa K156A/R161A, NR concentration 270 nM, RXRa partner concentration 90 nM)
Method in brief: (§1)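 For binding z-scores, the reference was random background probes on custom Agilent 4×180K protein-binding microarrays. These arrays were incubated 1 h with ligand-free nuclear receptor dimers in PBS pH 7.4, 2% milk, 0.02% Triton X-100, 1 mM DTT, 0.2 mg/mL BSA and 0.4 mg/ml salmon testes DNA. Fluorescence was scanned after antibody detection of each partner (one per run) and regression-normalized.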

[2] = tested on: PPARg:RXRa IVT, anti-PPARg (NR concentration 270 nM, RXRa partner concentration 90 nM)
Method in brief: as §1

[3] = tested on: PPARg DBDmut:RXRa IVT, anti-PPARg (DBD mutation: PPARg1 K132A/R137A, NR concentration 270 nM, RXRa partner concentration 90 nM)
Method in brief: as §1

[4] = tested on: PPARg DBDmut IVT, anti-PPARg (DBD mutation: PPARg1 K132A/R137A, NR concentration 270 nM)
Method in brief: as §1

[5] = tested on: PPARg homodimer (NR concentration 180 nM)
Method in brief: as §1

[6] = tested on: PXR:RXRa (NR concentration 270 nM, RXRa partner concentration 90 nM)
Method in brief: as §1

[7] = tested on: PXR homodimer (NR concentration 270 nM)
Method in brief: as §1

[8] = tested on: RARa:RXR (NR concentration 270 nM, RXRa partner concentration 90 nM)
Method in brief: as §1

[9] = tested on: RARa homodimer (NR concentration 270 nM)
Method in brief: as §1

[10] = tested on: RARb:RXRa (NR concentration 270 nM, RXRa partner concentration 90 nM)
Method in brief: as §1

Row | Sequence | PBM binding z-score [1] | PBM binding z-score [2] | PBM binding z-score [3] | PBM binding z-score [4] | PBM binding z-score [5] | PBM binding z-score [6] | PBM binding z-score [7] | PBM binding z-score [8] | PBM binding z-score [9] | PBM binding z-score [10]
1 | AGGATGAGGTTACCAAAGATCAGGGAAACGCTTG | 0.68 | 1.09 | 0.557 | 0.461 | 1.12 | 1.47 | 0.27 | 2.02 | 0.36 | 2.12
2 | GCTAGTTGGTCACTAAAAGGTCACACACCGGTCG | 1.75 | 3.25 | -0.266 | -0.384 | 4.15 | 5.01 | 1.59 | 5.91 | 1.48 | 4.49
3 | CCTTACGGGTCACGAGGTTATAGAACGACGAGCG | 4.22 | 5.47 | 0.77 | 0.157 | 2.71 | 4.54 | 0.292 | 6.07 | 0.736 | 4.73
4 | TTACCAAGGTGAAAGTCGTTGATCCCTCTGTAGA | 1.87 | 2.87 | 0.179 | 0.266 | -0.0514 | 0.456 | -0.651 | 1.1 | -0.221 | 1.67
5 | CGAACTAGGTCATTTACAGGACAGTGAATAGTAA | 8.11 | 8.23 | 5.73 | 3.57 | 2.35 | 1.74 | 0.63 | 2.39 | 0.283 | 3.39
6 | AGTTAAAGTTCATCTAGGTAACGTAAGATATGCT | 1.51 | 3.39 | 1.68 | 1.41 | 2.77 | 4.75 | 6.53 | 3.23 | 2.39 | 4.79
7 | ATCGAAAGGTCGAAGGTGGGTATACCCACCCGAA | -0.494 | 1.52 | 0.29 | 0.264 | 1.05 | 2.11 | -0.101 | 3.05 | -0.341 | 3.51
8 | CAAACTAGGTCACCGGAAGGTCAAAGTACGCATG | 8.79 | 8.9 | 4.79 | 1.89 | 9.62 | 6.54 | 1.85 | 8.16 | 4.07 | 5.38
9 | CAAACTAGGTCAGAGAGGTCAAAGTCCGTGCGTA | 7.7 | 8.02 | 1.22 | 0.373 | 4.15 | 6.24 | 10.2 | 6.29 | 2.07 | 4.84
10 | ATATCTAGGTTAGCTGGGGTCATTCAGACTAGGC | 6.63 | 6.38 | 2.02 | 2.45 | 2.3 | 6.2 | 4.27 | 5.11 | 1.57 | 3.18
11 | CGTCCGAGGTCAGAGAGGTCAGTGAATGCCGAGT | 3.24 | 4.09 | -0.171 | -0.203 | 4.74 | 6.53 | 12.4 | 5.71 | 0.718 | 5.23
12 | GCGACTGGTGCAAAGCAGGTTACCATAAGGTTGG | -0.384 | 0.329 | -0.718 | -1.22 | -0.73 | -0.0682 | -0.682 | 0.163 | -1.27 | -0.0547
13 | CCTCGGAGGACAGAAGGCCAGAGCTGTCCGCTTT | -0.668 | -1.07 | -2.21 | -1.68 | -0.167 | -0.524 | -1.34 | -0.34 | -0.862 | 0.374
14 | TCCTGTAGATCAGCAGGTTAAGAAAGCTGGCCAA | 1.6 | -0.214 | -0.0572 | -0.0553 | -0.125 | 0.286 | -0.41 | 0.585 | -0.442 | 0.219
15 | CCGACTGGGGCAGAAAGGGTACCATACCATCCGG | 0.57 | 0.77 | -0.394 | -1.37 | -0.287 | -0.615 | -0.768 | -0.429 | -0.298 | 0.605
16 | CCTACTGGGCCAAAGGTCATTGAATCCAATGCTC | 5.12 | 6.72 | -0.082 | 0.0276 | 3.57 | 5.26 | 1.68 | 5.79 | 0.758 | 4.52
17 | CGTCAAAGTTCAACTAAGATAACGTAAAGCACGC | 0.308 | 2.03 | 1.72 | 2.53 | 4.35 | 4.78 | 3.71 | 4.27 | 2.93 | 5.08
18 | CCTCGAAGGACAGAAGGTCAGAGCTGTCCGCTTT | -0.0695 | -0.0413 | -0.921 | -1.97 | 1.14 | 1.08 | -0.321 | 1.83 | 0.748 | 3.06

Row | Sequence | PBM binding z-score [1] | PBM binding z-score [2] | PBM binding z-score [3] | PBM binding z-score [4] | PBM binding z-score [5] | PBM binding z-score [6] | PBM binding z-score [7] | PBM binding z-score [8] | PBM binding z-score [9] | PBM binding z-score [10]
19 | CCAGAGAGGTGAGAAGGTAACTCAGCCTCGATTA | 2.21 | 1.69 | -0.147 | -0.518 | 0.918 | 0.339 | 0.0728 | 1.04 | -0.0942 | 1.57
20 | TAGACTAGGTCAGATCGGGCCAGTATACGCTATA | 4.39 | 5.26 | 1.46 | 0.155 | 0.192 | 0.932 | -0.501 | 1.18 | -0.174 | 2.99
21 | TCTTGTAGATCAAGCAGGTTAACAAAGCCTGAGT | 1.57 | 0.741 | 0.45 | 0.44 | 0.0405 | 0.699 | 0.326 | 0.629 | -0.263 | 0.298
22 | AATACAGGGTCATCGTAGGACAGAGTACGCACAG | 2.91 | 4.34 | 1.42 | 1.38 | 2.54 | 4.92 | 0.871 | 4.82 | 0.937 | 4.22
23 | AATACAGGGTCACTAGGCCAGACTAGGTACGAAT | 4.01 | 5.9 | 3.19 | 1.09 | 1.28 | 3.06 | 0.374 | 3.87 | 0.731 | 4.3
24 | TCTAGCAGGCCAGAGGGACACTCAAGAGGTACGG | 0.376 | -0.183 | -1.54 | -1.73 | -1.07 | -0.803 | -0.661 | -1.02 | -0.883 | 0.0919
25 | CCTAGCAGGCCCATCTGGGTCACTCAAGGCTTGA | 0.547 | 2.42 | -1.01 | -1.83 | 0.0647 | 0.362 | -0.496 | 1.21 | -0.257 | 0.978
26 | AGAACGAGGGCACGCTGAGTTGTTAGCAGAGTAG | 4.03 | 3.92 | 0.505 | 0.0717 | -0.208 | 0.851 | -0.39 | 0.724 | -0.521 | 2.62
27 | ATACCTAGGTGATCGTGAGGTCGTTGATACTAAC | 1.24 | 1.46 | 0.324 | 0.924 | 0.783 | 2.64 | 2 | 2.04 | 0.311 | 1.09
28 | CCTTACGGGTCAAGGTTATAGCTCGGGTGGTACG | 2.32 | 3.66 | 0.883 | -0.415 | 1.91 | 3.16 | 0.16 | 3.72 | 0.652 | 4.12
29 | CGTCAAAGTTCAACTAAAGTAACGTAAAGCACGC | 0.164 | 2 | 1.4 | 1.46 | 3.19 | 4.82 | 3.3 | 4.03 | 2.17 | 5.28
30 | TTACCAAGGTGAGCTGAGGCCGTTGATCCAACTC | 0.88 | 1.24 | -0.955 | -0.387 | -0.831 | 2.17 | -0.968 | 1.15 | -1.4 | 1.09
31 | CCAACTGGGGCATAAGGTTACCATAAGCCAGCCC | 4.69 | 5.04 | 0.045 | -0.438 | 0.423 | 0.561 | -0.309 | 1.32 | 0.288 | 1.6
32 | TCATAAAGGTAAATGCTAGGTGAAAGTCCGATCT | 3.32 | 1.59 | 0.692 | 0.518 | 1.01 | 0.647 | 0.218 | 1.36 | 0.932 | 1.04
33 | TCTGCTAGGTCACTTGGTCAGCTAACGAGCTGCC | 4.06 | 4.55 | 2.55 | 1.22 | 0.811 | 0.889 | -0.812 | 1.93 | -0.792 | 3.81
34 | CGTCCAAGGTCAATGGTAGGTCAGTGAAAGCATT | 3.32 | 3.95 | -0.0725 | -0.844 | 5.44 | 4.84 | 1.79 | 5.88 | 1.16 | 5.37
35 | CATACAGGGTCAGCTAGGCCAGCGTAGGGACGGC | 1.15 | 2.23 | 0.338 | 0.666 | 1.25 | 2.09 | 0.247 | 2.95 | 0.0243 | 4.03
36 | GCATATAGGTAATACAAGGTGAAAGTGCGATTGT | 3.95 | 3.56 | 1.03 | 1.01 | 0.954 | 0.734 | 0.452 | 1.35 | 0.831 | 0.52
